Experiment [1] in a line: E. coli DRC41 culture turbidity changes, primary screen, E. coli filamentation inducer project, strain DRC41, OD650, 48 h (AID 1152).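 Further: E. coli MC1000 strain DRC41 lacking acrAB efflux pump and sulA.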 Particulars: E. coli DRC41 (acrAB sulA), higher = more signal, called active from +8 up or from −8 down.
The nature of experiment [2]: small-molecule binders of probe aLefty1, primary screen, biochemical, small-molecule microarray, 635/667 nm fluorescence (AID 1153).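 Further: score merges spot fluorescence with signal-to-noise ratio from the scanned slide images.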 The conditions noted are these: higher = more signal.
Experiment [3] is described as follows: PSAC antagonists in infected red cells, primary screen, cell-based, P. falciparum Indochina, OD700, 1 h (AID 1154). Particulars: P. falciparum Indochina infected RBC osmotic lysis, higher = more signal, called active from +8 up or from −8 down.
Experiment [4] is described as follows: PSAC antagonists in infected red cells, primary screen, cell-based, P. falciparum Indochina, OD700, 2 h (AID 1155).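 Further: lysis reports solute entry through the parasite surface anion channel PSAC; channel blockers reduce lysis of infected cells.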 The conditions noted are these: P. falciparum Indochina infected erythrocytes, osmotic lysis OD700; higher = more signal, called active from +8 up or from −8 down.
Experiment [5] can be described thus: osmotic lysis modulators in infected erythrocytes, primary screen, PSAC antagonist project, cell-based, P. falciparum Indochina, OD700, 3 h (AID 1156). The conditions noted are these: higher = more signal, called active from +8 up or from −8 down.
Experiment [6] can be described thus: PSAC antagonists in infected red cells, primary screen, cell-based, P. falciparum Indochina, OD700, 18 h (AID 1157). The conditions noted are these: P. falciparum Indochina infected erythrocytes, osmotic lysis OD700, 18 h; higher = more signal, called active from +8 up or from −8 down.
Experiment [7] is described as follows: modulators of S6 phosphorylation in cells, primary screen, cell-based, A549, cytoblot, luminescence, serum-stimulated (AID 1158).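 Further: serum-stimulated A549 lung adenocarcinoma cells; signal is phosphorylated S6 detected by cytoblot immunostaining with HRP secondary.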 The conditions noted are these: A549 phospho-S6 cytoblot, 5 h, higher = more signal.
For experiment [8], the target named is NADPH oxidase 2 (Homo sapiens) (UniProt P04839). Nature of the experiment: NOX2-dependent H2O2 signal modulators, primary screen, NOX inhibitor project, cell-based, HEK293-NOX2, PMA-stimulated, Amplex Red fluorescence (AID 1159). Further: test concentration not given here. Particulars: 45 min, higher = more signal, called active from +8 up or from −8 down.
Chain of NADPH oxidase 2 (Homo sapiens) (P04839 whole entry, looked up): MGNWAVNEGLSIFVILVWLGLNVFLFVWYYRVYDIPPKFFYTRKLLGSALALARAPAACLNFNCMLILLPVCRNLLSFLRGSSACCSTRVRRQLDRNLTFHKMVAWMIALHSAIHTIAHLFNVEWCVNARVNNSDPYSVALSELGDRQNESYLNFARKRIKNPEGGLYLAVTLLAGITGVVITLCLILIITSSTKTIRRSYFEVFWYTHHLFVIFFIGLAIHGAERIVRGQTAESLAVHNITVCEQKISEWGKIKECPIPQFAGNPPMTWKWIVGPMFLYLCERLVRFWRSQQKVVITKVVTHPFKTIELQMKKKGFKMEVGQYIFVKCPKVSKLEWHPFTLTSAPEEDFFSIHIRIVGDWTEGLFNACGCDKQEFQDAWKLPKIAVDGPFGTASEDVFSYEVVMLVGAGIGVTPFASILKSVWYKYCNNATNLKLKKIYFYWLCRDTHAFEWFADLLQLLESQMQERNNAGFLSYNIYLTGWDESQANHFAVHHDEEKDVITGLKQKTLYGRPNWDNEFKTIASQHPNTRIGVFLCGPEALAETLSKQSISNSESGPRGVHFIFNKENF
The target of experiment [9] is NADPH oxidase 4 (Homo sapiens) (UniProt Q9NPH5). Nature of the experiment: NOX4-dependent H2O2 signal modulators, primary screen, NOX inhibitor project, cell-based, HEK293-NOX4, tetracycline-induced, Amplex Red fluorescence (AID 1160). The conditions noted are these: 45 min, higher = more signal, called active from +8 up or from −8 down.
Chain of NADPH oxidase 4 (Homo sapiens) (Q9NPH5 whole entry, looked up): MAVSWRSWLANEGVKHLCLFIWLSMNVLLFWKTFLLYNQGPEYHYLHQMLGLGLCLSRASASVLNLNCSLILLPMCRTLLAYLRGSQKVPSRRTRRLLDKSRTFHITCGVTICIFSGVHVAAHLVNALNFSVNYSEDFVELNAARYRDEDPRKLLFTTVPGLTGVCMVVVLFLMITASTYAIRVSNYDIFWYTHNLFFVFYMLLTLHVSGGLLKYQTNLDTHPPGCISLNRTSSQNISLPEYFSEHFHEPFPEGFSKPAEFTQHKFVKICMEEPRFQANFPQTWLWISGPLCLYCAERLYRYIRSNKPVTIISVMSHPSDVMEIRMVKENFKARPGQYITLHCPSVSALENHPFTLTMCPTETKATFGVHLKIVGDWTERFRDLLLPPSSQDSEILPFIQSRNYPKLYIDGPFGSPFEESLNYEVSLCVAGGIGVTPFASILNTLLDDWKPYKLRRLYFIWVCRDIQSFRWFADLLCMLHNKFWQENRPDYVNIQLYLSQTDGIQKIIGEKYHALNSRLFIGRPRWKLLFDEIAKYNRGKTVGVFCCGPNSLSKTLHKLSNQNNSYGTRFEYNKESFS
Experiment [10] deals with NADPH oxidase 5 (Homo sapiens) (UniProt Q96PH1). Nature of the experiment: NOX5-dependent H2O2 signal modulators, primary screen, NOX inhibitor project, cell-based, HEK293-NOX5, Amplex Red fluorescence (AID 1161). Particulars: HEK293-NOX5, ionomycin, 45 min, higher = more signal.
Chain of NADPH oxidase 5 (Homo sapiens) (Q96PH1 whole entry, looked up): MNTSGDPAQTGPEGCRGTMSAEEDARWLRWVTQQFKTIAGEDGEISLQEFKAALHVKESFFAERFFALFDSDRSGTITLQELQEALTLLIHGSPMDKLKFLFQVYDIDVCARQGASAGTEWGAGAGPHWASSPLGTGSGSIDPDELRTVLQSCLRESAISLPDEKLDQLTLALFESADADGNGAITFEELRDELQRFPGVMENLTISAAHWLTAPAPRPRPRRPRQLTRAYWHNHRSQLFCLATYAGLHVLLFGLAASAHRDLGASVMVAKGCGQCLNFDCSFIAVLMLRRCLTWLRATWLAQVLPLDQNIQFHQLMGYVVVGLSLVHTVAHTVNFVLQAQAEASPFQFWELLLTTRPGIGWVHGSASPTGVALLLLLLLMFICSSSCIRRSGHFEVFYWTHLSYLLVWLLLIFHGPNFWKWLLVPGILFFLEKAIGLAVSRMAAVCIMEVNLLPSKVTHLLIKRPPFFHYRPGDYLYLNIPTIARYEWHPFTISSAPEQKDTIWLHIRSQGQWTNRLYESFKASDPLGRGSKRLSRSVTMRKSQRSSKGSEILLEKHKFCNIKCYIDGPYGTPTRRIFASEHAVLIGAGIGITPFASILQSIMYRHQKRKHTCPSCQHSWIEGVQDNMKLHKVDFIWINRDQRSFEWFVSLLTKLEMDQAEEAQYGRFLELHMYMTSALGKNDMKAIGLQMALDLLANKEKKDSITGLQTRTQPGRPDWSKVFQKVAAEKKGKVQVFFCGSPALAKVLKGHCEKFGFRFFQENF
Experiment [11] is described as follows: A549 cell viability effects, profiling panel, calcein-AM fluorescence, 48 h, basal (AID 1162). Further: test concentration not given here. The conditions noted are these: higher = more signal.
Experiment [12] in a line: adipocyte viability effects, profiling panel, cell-based, 3T3-L1 adipocytes, calcein-AM fluorescence, 48 h, basal (AID 1163). Further: test concentration not given here. Particulars: 3T3-L1 adipocytes viability, higher = more signal.
The nature of experiment [13]: HepG2 cell viability effects, profiling panel, calcein-AM fluorescence, 48 h, basal (AID 1164). Further: test concentration not given here. The conditions noted are these: higher = more signal.
The nature of experiment [14]: MM1S cell viability effects, profiling panel, calcein-AM fluorescence, 48 h, basal (AID 1165).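 Further: viability of MM1S multiple myeloma cells under basal unstimulated conditions; test concentration not given here.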 The conditions noted are these: higher = more signal.
The nature of experiment [15]: basal RPMI8226 viability, no added stimulus, profiling panel, cell-based, calcein-AM fluorescence, 48 h, PK04 Diversity Set (AID 1166).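 Further: cells grown under basal conditions without added stimulus; test concentration not given here.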 Particulars: RPMI8226 myeloma viability, higher = more signal.
Experiment [16] can be described thus: basal HepG2 mitochondrial membrane potential changes, profiling panel, cell-based, JC-1 fluorescence, 24 h, 100 nL compound (AID 1167). Further: test concentration not given here. The conditions noted are these: higher = more signal.
Experiment [17] can be described thus: basal 3T3-L1 adipocyte mitochondrial potential changes, profiling panel, cell-based, JC-1 fluorescence, 3T3-L1 adipocytes, 24 h, 100 nL compound (AID 1168). Further: test concentration not given here. Particulars: JC-1 mitochondrial fluorescence, higher = more signal, called active from +8 up or from −8 down.
Experiment [18] in a line: basal RPMI8226 mitochondrial membrane potential changes, profiling panel, cell-based, JC-1 fluorescence, 24 h, 100 nL compound (AID 1169). Further: test concentration not given here. Particulars: RPMI8226 myeloma, JC-1 mitochondrial potential fluorescence, higher = more signal.
Experiment [19] is described as follows: basal MM1S mitochondrial membrane potential changes, profiling panel, cell-based, JC-1 fluorescence, 24 h, 100 nL compound (AID 1170). Further: test concentration not given here. The conditions noted are these: higher = more signal.
The nature of experiment [20]: A549 lung cancer cell viability effects, profiling panel, resazurin fluorescence, 24 h, PK04 Diversity Set (AID 1171). Further: test concentration not given here. The conditions noted are these: higher = more signal, called active from +8 up or from −8 down. On the technique in general: The colour change of resazurin is a common sign of viable cells or microbes.

Activity calls are given as the source filed them.

On to `COCCOC(=O)N1C(=O)[C@@]2(c3cc(C#CC4(O)CCCCCC4)ccc31)[C@H](c1ccc(OCCO)cc1)N1[C@H](c3ccccc3)[C@H](c3ccccc3)OC(=O)[C@H]1[C@@H]2C(N)=O`, for which the z-score in experiment [1] is -0.137 (inactive); in experiment [3] it was 4.19 (inactive); in experiment [4], 1.89 (inactive); in experiment [5], 0.295 (inactive); in experiment [6], 0.999 (inactive); in [7] it was -0.485. For the same compound, the z-score was 1.82 (inactive) in experiment [8]; 0.847 (inactive) in experiment [9]; -0.305 in [10]; -0.29 in experiment [11]; 0.902 in experiment [12]; -1.52 in [13]. Moreover, the z-score in [14] is -3.04; in experiment [15], -3.86; in experiment [16], -2.03; in experiment [17] it was -0.408 (inactive); in experiment [18], -0.814; in experiment [19], -1.21. For the same compound, in experiment [20], the z-score is -0.933 (inactive). Further, the composite z-score in experiment [2] worked out at 0.223.

Take `COc1cc2c(cc1O)C(c1ccc(CN3CCCC3)cc1)N(Cc1ccc([N+](=O)[O-])o1)CC2` (stereo not given): the z-score in experiment [1] was -0.715 (inactive); in experiment [3], 23.1 (active); in experiment [4], 7.28 (inactive); in experiment [5], -0.176 (inactive); in experiment [6], 0.818 (inactive); in experiment [7], -0.683. Further, the z-score is -3.89 (inactive) in experiment [8]; -2.56 (inactive) in experiment [9]; -3.64 in experiment [10]; -0.731 in experiment [11]; 0.0389 in [12]; 0.0023 in experiment [13]. In addition, the z-score in experiment [14] is 0.279; in experiment [15], -0.0679; in [16] it was -2.18; in experiment [17], -2.19 (inactive); in experiment [18] it was 0.733; in [19] it was -0.307. In addition, the z-score in [20] was -0.679 (inactive). Further, the composite z-score in experiment [2] was -0.257.

In the case of `O=C1NC(=O)C2C1C=CC(C(O)c1cccc(O)c1)N2Nc1ccc(Cl)cc1Cl` (stereo not given), the z-score in experiment [1] is -4.5 (inactive); in [3], 4.82 (inactive); in experiment [4] it was 1.36 (inactive); in [5], -0.608 (inactive); in experiment [6] it was 0.901 (inactive); in [7], -1.22. The z-score in [8] is -0.897 (inactive); in experiment [9], -5.3 (inactive); in experiment [10], -3.11; in experiment [11], -1.09; in experiment [12] it was -0.648; in [13] it was -1.13. Moreover, the z-score in experiment [14] was -3.03; in experiment [15], -1.52; in experiment [16], -2.54; in experiment [17], -0.299 (inactive); in experiment [18] it was -0.39; in [19], 0.0224. For the same compound, the z-score in experiment [20] is -0.728 (inactive). Also, the composite z-score in [2] came to 0.139.

As for `Cc1ccc(S[C@]2(C(=O)NCCN3CCOCC3)CC(=O)N(C3CCCCC3)[C@@H]2c2ccc(CO)cc2I)cc1`, the z-score in experiment [1] was 0.465 (inactive); in experiment [3], 6.63 (inactive); in experiment [4], 0.86 (inactive); in experiment [5] it was 1.68 (inactive); in experiment [6], 0.622 (inactive); in [7] it was -0.439. The z-score in experiment [8] is 0.832 (inactive); in experiment [9] it was 0.11 (inactive); in experiment [10], 2.6; in experiment [11], 0.312; in [12], 0.0138; in [13], 0.293. Also, the z-score in [14] was -2.42; in experiment [15], -2.46; in [16] it was 2.54; in [17] it was 0.11 (inactive); in [18], -0.457; in [19], -1.53. Also, the z-score in experiment [20] was 2.04 (inactive). The same compound showed a composite z-score in [2] of -0.174.

Regarding `C=C(C(=O)CC[C@@H](OC(C)=O)c1cccc(OCCO)c1)C(C)C`, the z-score in [1] is -0.369 (inactive); in experiment [3] it was 3.09 (inactive); in experiment [4], -0.0769 (inactive); in experiment [5] it was 1.38 (inactive); in [6], 0.0127 (inactive); in experiment [7], -0.78. For the same compound, the z-score is 0.825 (inactive) in experiment [8]; -1.12 (inactive) in experiment [9]; -1.05 in experiment [10]; -0.351 in experiment [11]; 0.0938 in experiment [12]; -0.351 in experiment [13]. Moreover, the z-score in [14] is -1.54; in experiment [15], -0.0608; in experiment [16] it was -1.55; in [17], 0.216 (inactive); in [18], 0.592; in experiment [19] it was 0.484. The z-score in experiment [20] is -0.326 (inactive). This compound displayed a composite z-score in [2] of 0.11.
